In PubChem BioAssay AID1159580 (chemical genetic matrix, 2015):
Hit rate of the full screen: of about 5,500 compounds, about 2,000 (36%) were called active. About 18% were inconclusive and are not listed. Cut-off read from the data, not from the text of the source: active = normalized growth mostly below about 0.91 (no sharp cut-off); inconclusive = no clear call, values can overlap the other calls; inactive = mostly above about 0.92. The list shows a part of the results.

Assay: chemical genetic growth profiling, strain panel (AID 1159580);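 note: tested at 20 µM; growth read once vehicle control cultures reached saturation at 30 °C; 1 = growth at the plate median or of vehicle wells; lower values mean less growth of the strain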
Conditions: growth OD

Measured: normalized growth

CN1CC(=O)N=C1N
inactive: S. cerevisiae deletion strains, locus YJR043C, strain POL32, stronger effect = lower value 1.01 | S. cerevisiae deletion strains, locus YJR066W, strain TOR1, stronger effect = lower value 0.902 | S. cerevisiae deletion strains, locus YJR075W, strain HOC1, stronger effect = lower value 1.01 | S. cerevisiae deletion strains, locus YKL009W, strain mrt4, stronger effect = lower value 1.05 | S. cerevisiae deletion strains, locus YKL068W, stronger effect = lower value 0.996 | S. cerevisiae deletion strains, locus YKL085W, strain MDH1 (second series), stronger effect = lower value 0.998 | S. cerevisiae deletion strains, locus YKL085W, strain MDH1, stronger effect = lower value 0.998 | S. cerevisiae deletion strains, locus YKL160W, strain elf1, stronger effect = lower value 1.01 | S. cerevisiae deletion strains, locus YKR001C, strain vps1, stronger effect = lower value 1.01 | S. cerevisiae deletion strains, locus YKR026C, strain gcn3, stronger effect = lower value 0.994 | S. cerevisiae deletion strains, locus YKR091W, strain srl3, stronger effect = lower value 1.02 | S. cerevisiae deletion strains, locus YLL001W, strain dnm1, stronger effect = lower value 1.01 | S. cerevisiae deletion strains, locus YLL026W, stronger effect = lower value 1.02 | S. cerevisiae deletion strains, locus YLL041C, strain sdh2, stronger effect = lower value 1.02 | S. cerevisiae deletion strains, locus YLR027C, strain aat2, stronger effect = lower value 1.03 | S. cerevisiae deletion strains, locus YLR039C, strain RIC1, stronger effect = lower value 1.04 | S. cerevisiae deletion strains, locus YLR058C, strain SHM2, stronger effect = lower value 1.01 | S. cerevisiae deletion strains, locus YLR102C, strain apc9, stronger effect = lower value 0.992 | S. cerevisiae deletion strains, locus YLR113W, strain HOG1, stronger effect = lower value 0.94 | S. cerevisiae deletion strains, locus YLR221C, strain rsa3, stronger effect = lower value 1.05 | S. cerevisiae deletion strains, locus YLR258W, strain gsy2, stronger effect = lower value 1.03 | S. cerevisiae deletion strains, locus YLR262C, strain YPT6 (second series), stronger effect = lower value 1.09 | S. cerevisiae deletion strains, locus YLR262C, strain YPT6, stronger effect = lower value 1.08 | S. cerevisiae deletion strains, locus YLR268W, strain sec22, stronger effect = lower value 0.977 | S. cerevisiae deletion strains, locus YLR320W, strain mms22, stronger effect = lower value 1.07 | S. cerevisiae deletion strains, locus YLR330W, strain CHS5, stronger effect = lower value 1.01 | S. cerevisiae deletion strains, locus YLR342W, strain FKS1 (second series), stronger effect = lower value 0.984 | S. cerevisiae deletion strains, locus YLR342W, strain FKS1, stronger effect = lower value 1.03 | S. cerevisiae deletion strains, locus YLR357W, strain rsc2, stronger effect = lower value 1.01 | S. cerevisiae deletion strains, locus YLR370C, strain arc18, stronger effect = lower value 1.02 | S. cerevisiae deletion strains, locus YLR371W, strain rom2, stronger effect = lower value 0.985 | S. cerevisiae deletion strains, locus YLR384C, strain iki3, stronger effect = lower value 1.01 | S. cerevisiae deletion strains, locus YLR418C, strain cdc73, stronger effect = lower value 0.98 | S. cerevisiae deletion strains, locus YML016C, strain PPZ1, stronger effect = lower value 1.01 | S. cerevisiae deletion strains, locus YML032C, strain rad52, stronger effect = lower value 0.987 | S. cerevisiae deletion strains, locus YML120C, strain ndi1, stronger effect = lower value 1.03 | S. cerevisiae deletion strains, locus YML124C, strain tub3, stronger effect = lower value 0.992 | S. cerevisiae deletion strains, locus YMR058W, strain fet3, stronger effect = lower value 1.04 | S. cerevisiae deletion strains, locus YMR078C, strain ctf18, stronger effect = lower value 1 | S. cerevisiae deletion strains, locus YMR125W, strain sto1, stronger effect = lower value 1.02 | S. cerevisiae deletion strains, locus YMR129W, stronger effect = lower value 1.01 | S. cerevisiae deletion strains, locus YMR205C, strain PFK2, stronger effect = lower value 1.08 | S. cerevisiae deletion strains, locus YMR223W, strain ubp8, stronger effect = lower value 0.992 | S. cerevisiae deletion strains, locus YMR231W, strain pep5, stronger effect = lower value 1.01 | S. cerevisiae deletion strains, locus YMR307W, strain GAS1, stronger effect = lower value 0.998 | S. cerevisiae deletion strains, locus YNL067W, strain RPL9B, stronger effect = lower value 1.01 | S. cerevisiae deletion strains, locus YNL071W, strain lat1, stronger effect = lower value 1.03 | S. cerevisiae deletion strains, locus YNL128W, strain TEP1, stronger effect = lower value 1.04 | S. cerevisiae deletion strains, locus YNL183C, strain NPR1, stronger effect = lower value 0.893 | S. cerevisiae deletion strains, locus YNL209W, strain ssb2, stronger effect = lower value 1.03 | S. cerevisiae deletion strains, locus YNL233W, strain BNI4, stronger effect = lower value 1.01 | S. cerevisiae deletion strains, locus YNL248C, strain rpa49, stronger effect = lower value 1.02 | S. cerevisiae deletion strains, locus YNL250W, strain rad50, stronger effect = lower value 0.996 | S. cerevisiae deletion strains, locus YNL271C, strain bni1, stronger effect = lower value 0.991 | S. cerevisiae deletion strains, locus YNL298W, strain CLA4, stronger effect = lower value 0.988 | S. cerevisiae deletion strains, locus YNL307C, strain MCK1, stronger effect = lower value 0.98 | S. cerevisiae deletion strains, locus YNL322C, strain KRE1 (second series), stronger effect = lower value 1.02 | S. cerevisiae deletion strains, locus YNL322C, strain KRE1, stronger effect = lower value 1.01 | S. cerevisiae deletion strains, locus YNR049C, strain mso1, stronger effect = lower value 1.01 | S. cerevisiae deletion strains, locus YNR052C, strain pop2, stronger effect = lower value 0.991 | S. cerevisiae deletion strains, locus YOL012C, strain htz1 2.03 | S. cerevisiae deletion strains, locus YOL147C, strain pex11, stronger effect = lower value 0.99 | S. cerevisiae deletion strains, locus YOR001W, strain rrp6, stronger effect = lower value 1.02 | S. cerevisiae deletion strains, locus YOR061W, strain CKA2, stronger effect = lower value 1.01 | S. cerevisiae deletion strains, locus YOR069W, strain VPS5, stronger effect = lower value 1.01 | S. cerevisiae deletion strains, locus YOR070C, strain gyp1, stronger effect = lower value 1.03 | S. cerevisiae deletion strains, locus YOR080W, strain dia2, stronger effect = lower value 1.02 | S. cerevisiae deletion strains, locus YOR083W, strain WHI5, stronger effect = lower value 1.01 | S. cerevisiae deletion strains, locus YOR106W, strain vam3, stronger effect = lower value 1.02 | S. cerevisiae deletion strains, locus YOR136W, strain idh2, stronger effect = lower value 0.996 | S. cerevisiae deletion strains, locus YOR144C, strain elg1, stronger effect = lower value 0.997 | S. cerevisiae deletion strains, locus YOR184W, strain ser1, stronger effect = lower value 1.03 | S. cerevisiae deletion strains, locus YOR231W, strain MKK1, stronger effect = lower value 0.964 | S. cerevisiae deletion strains, locus YOR265W, strain rbl2, stronger effect = lower value 1.01 | S. cerevisiae deletion strains, locus YOR270C, strain vph1, stronger effect = lower value 1.11 | S. cerevisiae deletion strains, locus YOR290C, strain snf2, stronger effect = lower value 1.02 | S. cerevisiae deletion strains, locus YOR316C, strain cot1, stronger effect = lower value 0.993 | S. cerevisiae deletion strains, locus YPL051W, strain arl3, stronger effect = lower value 1.02 | S. cerevisiae deletion strains, locus YPL055C, strain LGE1, stronger effect = lower value 1.03 | S. cerevisiae deletion strains, locus YPL078C, strain atp4, stronger effect = lower value 1.02 | S. cerevisiae deletion strains, locus YPL106C, strain sse1, stronger effect = lower value 1.02 | S. cerevisiae deletion strains, locus YPL240C, strain hsp82, stronger effect = lower value 1.02 | S. cerevisiae deletion strains, locus YPL256C, strain CLN2, stronger effect = lower value 0.946 | S. cerevisiae deletion strains, locus YPR119W, strain clb2, stronger effect = lower value 0.991 | S. cerevisiae deletion strains, locus YPR141C, strain kar3, stronger effect = lower value 0.989 | S. cerevisiae deletion strains, locus YPR163C, strain tif3, stronger effect = lower value 0.982 | S. cerevisiae deletion strains, locus YPR167C, strain met16, stronger effect = lower value 0.979 | S. cerevisiae deletion strains, strain wtn01, stronger effect = lower value 0.974 | S. cerevisiae strains, strain wild type, stronger effect = lower value 1.01
